Data: PubChem BioAssay (NCATS)
Values without a mark were called inactive. Calls come from the whole dose curve; as a rule, active = well fitted curve in the direction sought with a large enough effect; inconclusive = small, poorly fitted or top-dose-only effect, or effect the other way, or another doubt; inactive = no such curve, though single readings can be large or run the other way.

These compounds were tested against Beta-2 adrenergic receptor (Homo sapiens) (UniProt P07550) (assay: qHTS validation assay of beta-arrestin-biased ligands of beta2-adrenergic receptor (AID 485366; note: 0% is about no effect)). Settings: cell-based beta-arrestin recruitment to ADRB2, qHTS; series mostly up to 46.1 µM; activation: at the top concentration.
Summary of the method: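 qHTS, Tango cells, 1500 cells/well, DMEM + 1% FBS. Cpd 18 hr at 37 degrees C. Luciferin/ATP/CoA detection mix, 15 min RT, luminescence read. %Activity from corrected signal; CRC fit, curve class.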

Chain of Beta-2 adrenergic receptor (Homo sapiens) (P07550 whole entry, looked up): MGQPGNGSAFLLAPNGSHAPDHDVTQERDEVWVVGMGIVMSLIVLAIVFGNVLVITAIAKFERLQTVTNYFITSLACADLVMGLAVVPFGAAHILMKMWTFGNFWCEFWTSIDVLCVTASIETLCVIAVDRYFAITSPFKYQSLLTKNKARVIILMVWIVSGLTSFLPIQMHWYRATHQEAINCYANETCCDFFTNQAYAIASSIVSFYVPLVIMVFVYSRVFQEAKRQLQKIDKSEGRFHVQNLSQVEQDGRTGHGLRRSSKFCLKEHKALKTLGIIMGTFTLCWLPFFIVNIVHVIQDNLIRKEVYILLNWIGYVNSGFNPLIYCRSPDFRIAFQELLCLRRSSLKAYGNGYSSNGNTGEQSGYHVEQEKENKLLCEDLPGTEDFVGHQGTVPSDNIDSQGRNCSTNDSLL

Row | Compound | activation [%]
1 | CC(C)(C=O)Cc1cc(C(C)(C)C)c(O)c(C(C)(C)C)c1 | -0.0674
2 | CCCCCCCCCCCCCCCCCC(=O)OC(CC(=O)O)C[N+](C)(C)C (configuration not stated) | -1.55
3 | O=C(Nc1cccc(C(=O)Nc2ccc(S(=O)(=O)O)c3cc(S(=O)(=O)O)cc(S(=O)(=O)O)c23)c1)Nc1cccc(C(=O)Nc2ccc(S(=O)(=O)O)c3cc(S(=O)(=O)O)cc(S(=O)(=O)O)c23)c1 | 3.19
4 | CN1CCc2ccccc2Cc2[nH]c3ccccc3c2CC1 | -0.0881
5 | Cc1ccccc1CNc1ncnc2c1ncn2C1OC(CO)C(O)C1O (configuration not stated) | 1.59
6 | Cc1cc(NC(=O)Nc2ccc3c(ccn3C)c2)sn1 | 0.288
7 | O=C(O)[C@@H]1C[C@H](C(=O)O)N1 | 0.816
8 | O=C1C(SCCO)=C(SCCO)C(=O)c2ccccc21 | -0.152
9 | CCCCCC(O)c1cccc(OCc2ccc3ccccc3n2)c1 (configuration not stated) | 0.0821
10 | Oc1ccc(C2CNCc3sccc32)cc1O (configuration not stated) | -1.22
11 | O=c1[nH]c2cc(C(F)(F)F)ccc2n1-c1cc(C(F)(F)F)ccc1O | -0.518
12 | CCCN(CC1CC1)c1nc(C)nc(Nc2c(Cl)cc(Cl)cc2Cl)c1Cl | -0.184
13 | C#CCN1C(C)=C(C(=O)OC)C(c2cccc([N+](=O)[O-])c2)C(C(=O)OCC)=C1C (configuration not stated) | -0.109
14 | Oc1cc(O)cc(/C=C/c2ccc(O)c(O)c2)c1 | 3.4
15 | Fc1ccc(C(OCCCc2cnc[nH]2)c2ccc(F)cc2)cc1 | 0.176
16 | CC12C(=O)OC(=O)C1(C)C1CCC2O1 (configuration not stated) | -0.0958
17 | N[C@@H](CC(=O)O)C(=O)O | -0.743
18 | CC(C)Cc1ccc([C@H](C)C(=O)O)cc1 | 0.348
19 | CCN1/C(=C/C(C)=O)Sc2ccc(OC)cc21 | 4.7
20 | O=C1NC(O)=NC1(c1ccccc1)c1ccccc1 | -0.122
21 | O=C(O)CCCC[C@@H]1CCSS1 | -0.0256
22 | NCCCCCCCCCCN | -0.0234
